Bioassay records from PubChem BioAssay.
The list is a sample of the results.
aSyn UTR act: Activators via SNCA 5'UTR binding, MLPCN | activity score, % (tested at 7.5 µM), hits read low | AID 1814, 2009 | 7.1% of 300,000 active | alpha-synuclein 5'UTR reporter, activators screen; in the data active = activity score below about -60%
* hit, by the source's call.

SMILES	aSyn UTR act
CCOC(=O)c1ccc(NC(=S)Nc2ccc(C)cc2)cc1	-145*
N/C(=N\OC(=O)CCC1CCCC1)c1ccccn1	-133*
COc1cccc(OC)c1OCCCOc1cccc2cccnc12	-106*
CCOC(=O)c1c(C)n(-c2ccc(C)cc2)c2ccc(OCC(O)CNCC3CCCO3)cc12 (stereo not drawn)	75
Cc1ccc2cc(CN(CC3CCCO3)S(=O)(=O)c3ccc4c(c3)OCCO4)c(=O)[nH]c2c1C (stereo not drawn)	-108*
CCCc1cc(-c2nc(N)ncc2-c2ccc3c(c2)OCCCO3)c(O)cc1OC	62
Cc1ccc(S(=O)(=O)Nc2nc3ccccc3nc2NCc2ccco2)cc1	-180*
CC(C(Sc1ccccc1N)c1ccccc1)[N+](=O)[O-] (stereo not drawn)	-83*
CCn1ncc(C(=O)Nc2cccc(Cl)c2)c1C	-207*
CCOc1ccc(C(=O)NC(=S)Nc2ccccn2)cc1[N+](=O)[O-]	-104*
Cc1ccc(NC(=O)Nc2ccccc2CC[N+](=O)[O-])cc1	-79*
Cc1cc(C(=O)O/N=C(\N)c2ccc(C(C)(C)C)cc2)no1	-223*
c1ccc(N/N=C(\Cc2nc3ccccc3[nH]2)c2ccccc2)cc1	-102*
COc1ccccc1CNC(=O)CCCc1ccccc1	-69*
CCOC(=O)C1=NN(c2ccc(Cl)cc2)C(=O)C1	-144*
Nc1cc(-c2nc3ncccc3o2)ccc1Cl	-273*
O=C(NC1=NCCS1)C1COc2ccccc2O1 (stereo not drawn)	98
COc1ccc(NC(=O)Nc2cnccn2)cc1	-80*
O=C(Nc1cccc(Br)c1)c1cc2ccccc2o1	-184*
O=C(CSCc1ccccc1)Nc1ccc(F)c(F)c1	-136*
COc1ccc(OCc2cc(C(=O)N3CCCCCCC3)no2)c(Cl)c1	-69*
CC(C)(C)c1nnc(NC(=O)COc2ccc3c(c2)OCO3)s1	-81*
C/C(=N\OC(=O)NC(C)C)c1sc(-c2ccccc2)nc1C	-141*
Cc1cccc(NC(=O)c2cc3ccccc3o2)c1	-272*
CCCCCCCCCCn1c2c(c(=N)c3c1CCC3)CCC2	71
SMILES	aSyn UTR act
O=C(NCCC1=CCCCC1)Nc1ccc2nsnc2c1	-110*
Cc1ccc(-n2ncc3c(NCc4cccnc4)ncnc32)cc1C	-90*
Cc1ccc(CSc2ccc(-c3ccco3)nn2)cc1	-142*
COc1ccc2[nH]c(=O)c(CN(c3ccccc3OC)S(=O)(=O)c3ccccc3)cc2c1	-69*
COc1cc2ccccc2cc1C(=O)Nc1ccc(Br)cn1	-175*
CC(C)Sc1nnc(NC(=O)c2ccc3c(c2)OCO3)s1	-118*
O=C(O)c1ccc(N=NN2CCCCC2)cc1	-85*
O=C(CCl)Nc1ccccc1Sc1ccc(Cl)cc1	93
Nc1nc(-c2cccnc2)nc2sc3c(c12)CCCC3	-122*
COc1ccc(OC)c(C(=O)NC2CC(C)(C)Cc3c2cnn3-c2ccccc2)c1 (stereo not drawn)	67
COc1ccc(NC(=O)Nc2cccc(C)n2)cc1	-201*
CCCn1c(=O)c(C(=O)N/N=C/c2ccccc2F)c(O)c2ccccc21	-95*
COc1cc(/C=N/NC(=S)Nc2cccc(C(=O)O)c2)ccc1O	70
Cc1ccc(N2NC(C)(c3cccs3)NC2=S)cc1 (stereo not drawn)	-151*
CCCOC(=O)c1ccc(NC(=O)CC(C)(C)C)cc1	-109*
CC(C)C(=O)NCCc1nc(-c2ccc(Cl)cc2)no1	-99*
CCOc1ccccc1-n1nnnc1SCc1nc2ccccc2s1	-233*
Cc1cc(C(=O)CN2C(=O)NC3(CCCCC3)C2=O)c(C)n1C	-69*
Cc1sc(NC(=O)c2oc3ccccc3c2C)c(C#N)c1C	-107*
CCOc1cc(/C=C/C(=O)c2ccc3c(c2)OCCO3)ccc1OCC(=O)N(C)C	-185*
CCCCNc1ncnc2c1cnn2-c1ccccc1	-260*
CCOC(=O)c1cc2c(=O)c3ccccc3oc2nc1C	-153*
COc1ccc(CCNc2ncccc2C#N)cc1OC	-114*
CC(=O)OCCc1c2ccccc2c(CCCN(C)C)c2ccccc12	103
CC(=O)N1CCc2cc(N=NC3=C(O)CC(C)(C)CC3=O)ccc21	-95*
SMILES	aSyn UTR act
O=C(Nc1nccs1)c1cn2ccccc2n1	65
O=C(Nc1ccc(NC(=O)C2CC2)nc1)c1ccco1	-121*
O=C(c1cccs1)N1CCn2c1nc1ccccc12	-118*
Cc1ccccc1COc1ccc(/C=N/NC(=O)c2nnn(-c3nonc3N)c2CN2CCC(C)CC2)cc1	-78*
O=C1c2ccccc2NC(c2ccccc2Cl)N1N=C1CCCCCC1 (stereo not drawn)	-179*
O=C(Nc1ccc2nc3ccccc3nc2c1)c1ccccc1	-97*
COc1ccc(Cn2c(SCC#N)nc3ccc(N4CCOCC4)cc3c2=O)cc1	-88*
Cc1ccc(OCc2nc(-c3ccccn3)no2)cc1	-64*
O=C(CN1C(=O)CCC1=O)c1ccc(-c2ccccc2)cc1	-82*
COc1ccc(C2Nc3ccccc3C(=O)N2c2ccc(C)cc2)cc1Cn1nnc2ccccc21 (stereo not drawn)	-122*
